# Bioassay records from PubChem BioAssay.
# Rows were chosen to be rich in hits. Some 15% of all compounds tested hit in one or more screens of this group.
# DT40 TDP1 no CPT = qHTS for Inhibitors of human tyrosyl-DNA phosphodiesterase 1 (TDP1): qHTS in cells in absence of CPT; Potency, µM (top dose mostly 46.2 µM), inactives show at the highest dose activity change, negative = growth inhibition, usual class: inhibitors; actives 15% (n = 420,000); DT40 Tdp1-/- hTDP1 cells, no CPT, ATP luminescence, 48 h; AID 686978, 2013; also: nearly all actives have a fitted effect of over 55% in size
#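 Camptothecin absent (DMSO only). Human TDP1-complemented DT40 knockout cells, 400 cells/well, 37 °C for minimum 48 hr; ATP measured via CellTiter-Glo, 30 min dark incubation, luminescence.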
# DT40 TDP1 CPT = DT40-hTDP1 cell growth loss with CPT. Potency, µM (titrated, usually from 46.2 µM), for the others: top-dose activity change, negative = growth inhibition, usual class: inhibitors. AID 686979. chicken DT40 Tdp1-/-;hTDP1 cells + 20 nM CPT, ATP luminescence, 48 h. actives 12% (n = 420,000); also: nearly all actives have a fitted effect of over 55% in size
#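 Chicken DT40 Tdp1-/- cells complemented with human TDP1, 400 cells/well, exposed to compounds plus 20 nM camptothecin for at least 48 h at 37 C; viability read as ATP content by CellTiter-Glo luminescence.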
# ALOX12 inh = inhibitors of human 12S-lipoxygenase ALOX12. purified 12hLO, xylenol orange hydroperoxide absorbance. Potency, µM (series often up to 108 µM), inactives show at the highest dose activity change, negative = inhibition, hits mostly inhibitors. actives 1.1% (n = 580,000). AID 1671190
# Target sequence (P18054 whole entry, looked up): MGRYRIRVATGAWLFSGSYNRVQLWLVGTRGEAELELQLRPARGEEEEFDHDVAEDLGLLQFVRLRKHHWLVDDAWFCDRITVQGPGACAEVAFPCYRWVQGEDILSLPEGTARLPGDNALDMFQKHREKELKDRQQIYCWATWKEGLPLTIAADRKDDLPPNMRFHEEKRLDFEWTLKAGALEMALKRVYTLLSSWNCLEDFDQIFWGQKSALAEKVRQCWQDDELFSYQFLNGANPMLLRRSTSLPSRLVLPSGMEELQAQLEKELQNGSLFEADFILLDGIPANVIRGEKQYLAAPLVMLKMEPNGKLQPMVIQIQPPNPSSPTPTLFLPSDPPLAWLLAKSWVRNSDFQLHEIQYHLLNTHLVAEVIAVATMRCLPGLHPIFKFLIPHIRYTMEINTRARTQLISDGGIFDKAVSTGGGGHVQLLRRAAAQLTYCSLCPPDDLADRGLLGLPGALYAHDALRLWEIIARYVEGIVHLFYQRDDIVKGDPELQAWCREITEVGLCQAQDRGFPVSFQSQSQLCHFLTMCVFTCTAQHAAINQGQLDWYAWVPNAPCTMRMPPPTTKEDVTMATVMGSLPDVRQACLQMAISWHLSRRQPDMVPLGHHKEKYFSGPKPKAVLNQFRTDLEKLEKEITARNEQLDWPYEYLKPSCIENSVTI
#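 Purified human 12hLO at 150 nM in 25 mM Hepes, 0.01% Triton X-100, pH 7.0, preincubated 15 min at room temperature with compound. Reaction started with 40 uM arachidonic acid, 30 min at room temperature. Hydroperoxide measured by Fe-xylenol orange, 573/405 nm absorbance ratio.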
# Gal4-VP16 FLuc = inhibits Gal4-VP16 luciferase reporter, ROR gamma counter-screen; Drosophila S2 Gal4-VP16 UAS-luciferase, luminescence, 20 h; Potency, µM (doses to about 53.6 µM), without a hit: top-dose activity, negative = inhibition, hits mostly inhibitors; actives 3.5% (n = 310,000); AID 2546;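 also: Gal4-VP16 expression switched on by copper sulfate through the metallothionein promoter; nearly all actives have a fitted effect of over 50% in size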
# ELG1 repair inh = blocks ELG1-dependent DNA repair in HEK293T cells | HEK293T ELG1-luciferase reporter, luminescence, 16 h; DNA damage induced by 5-fluorouridine | Potency, µM (series often up to 46.1 µM), without a hit: top-dose activity change, negative = inhibition, usual class: inhibitors | actives 2.3% (n = 330,000) | AID 504467; also: nearly all actives have a fitted effect of over 55% in size
#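 In this reporter screen, reduction of luminescence relative to DMSO vehicle indicated activity. Compounds and 5-fluorouridine were added together to 2,000 cells per well, incubated for 16 hr at 37 °C, then developed with ONE-Glo.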
# RORgamma inh = inhibitors of mouse ROR gamma transcriptional activity; Drosophila S2 Gal4-RORgamma UAS-luciferase reporter, 20 h; Potency, µM (series often up to 53.6 µM), inactives show at the highest dose activity change, negative = inhibition, most hits filed as inhibitors; actives 5.4% (n = 310,000); AID 2551; also: nearly all actives have a fitted effect of over 60% in size
#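 A Gal4/UAS one-hybrid system in insect cells: metallothionein-promoter Gal4–ROR gamma fusion plus Photinus luciferase reporter. Copper sulfate 700 uM final, 20 hr ambient incubation, luminescent detection after 10 min with reagent.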
# * = called active by the depositor; ? = inconclusive; . = not tested or not shown; [ ] = dose if it differs, or a comment. Calls follow the shape of the dose curve; as a rule, active = well fitted curve in the direction sought with a large enough effect; inconclusive = small, poorly fitted or top-dose-only effect, or another doubt; inactive = no such curve, though single readings can be large; an effect the other way counts as inactive or inconclusive. % is scaled to controls: 0 for no effect and ±100 for the full control effect; potency is read from the fitted curve at half-maximal effect.
SMILES,DT40 TDP1 no CPT,DT40 TDP1 CPT,ALOX12 inh,Gal4-VP16 FLuc,ELG1 repair inh,RORgamma inh
O=C(C[n+]1cccc2ccccc21)c1ccc([N+](=O)[O-])cc1,?,21µM*,?,-18%,21µM*,13%
CCCCn1c(SCC(N)=O)nc2ccc(N3CCOCC3)cc2c1=O,?,-23%,0%,10µM*,?,1.6µM*
COc1ccc(Cc2c(N)nc(C)nc2N)cc1,-4%,-9%,-6%,-2%,-7%,-9%
NC(=O)c1ccc(CC2CCN(C(=O)C3CC=CC3)CC2)cc1,.,.,6%,.,.,.
CCOc1cc(/C=C(/C#N)c2ccc(F)cc2)cc(Cl)c1OCc1ccccc1C#N,.,.,-4%,.,.,.
CS(=O)(=O)c1cccc(C(=O)N2CCN(C(=O)c3ccccc3)CC2)c1,.,.,23%,.,.,.
CCN(CC(=O)NC(C)C)C(=O)c1ccc(S(=O)(=O)N(C)c2ccccc2OC)cc1,15µM*,?,0%,2%,16%,2%
CCOC(=O)C1(Cc2ccc(Cl)cc2)CCNCC1,.,.,30%,.,.,.
O=C(Nc1nc(-c2ccccn2)cs1)c1cc(S(=O)(=O)N2CCOCC2)ccc1F,2.3µM*,2.6µM*,?,.,1%,.
CCOc1ccc(NC(=O)CN(C)C(=O)c2ccc(=O)[nH]c2)cc1OCC,0%,-16%,.,15%,?,11µM*
COc1ccccc1C(=O)Nc1nc(C)c(C(=O)N(C)C)s1,.,.,8%,.,.,.
CCN(C(=O)CN1C(=O)NC2(CCCc3ccccc32)C1=O)c1ccc(F)cc1 (centres undefined),16µM*,?,437%,.,-1%,.
COc1cccc(NC(=O)Cn2c(=O)ccc3cc(S(=O)(=O)N4CCC(C)CC4)ccc32)c1,16µM*,18µM*,?,.,.,.
O=C(c1cc(-c2cccs2)[nH]n1)N1CCc2c(nc(-c3ccccc3)[nH]c2=O)C1,.,.,23%,.,.,.
c1ccc2sc(NCC3CCCO3)nc2c1 (centres undefined),-5%,3%,0%,-8%,?,-42%
Cc1c(C(=O)NNC(=O)c2ccccc2O)oc2ccc(Br)cc12,?,21µM*,?,.,.,.
CCOC(=O)N1CCN(c2ccc(S(=O)(=O)N3CCOCC3)cn2)CC1,-10%,-5%,301%,.,12%,.
N#Cc1ccc(C(C(=O)NC2CCCCC2)n2c(=O)c(-c3cc4ccccc4[nH]3)nc3ccccc32)cc1 (centres undefined),15µM*,15µM*,-17%,.,.,.
COc1cc(/C=N/NC(=O)c2ccccn2)ccc1OC(=O)c1ccc(Br)cc1,?,18µM*,0%,-22%,?,-94%
O=C(Cc1ccc(F)cc1)Nc1cccc(-c2cn3c(n2)SCC3)c1,?,?,-3%,3%,16µM*,23%
O=S(=O)(NCCCCCNS(=O)(=O)c1ccccc1)c1ccccc1,26µM*,?,-28%,?,?,-28%[0.365 µM]
CCOC(=O)[C@@H]1[C@H]2COc3ccc(Br)cc3[C@@H]2N2C(=O)N(c3ccc(Cl)cc3)C(=O)[C@@]12C,16µM*,21µM*,5%,.,10%,.
Cn1cc(C[C@H](NC(=O)OC(C)(C)C)C(=O)N[C@@H](CO)Cc2ccccc2)c2ccccc21,?,18µM*,0%,.,.,.
Cc1nc2cc(NC(=O)c3ccc(C(C)(C)C)cc3)ccc2o1,.,.,48%,.,.,.
Cc1ccc(C(=O)Oc2cccc3c(OC(=O)c4cccc(C)c4)cccc23)cc1,.,.,-28%,.,.,.
SMILES,DT40 TDP1 no CPT,DT40 TDP1 CPT,ALOX12 inh,Gal4-VP16 FLuc,ELG1 repair inh,RORgamma inh
O=C(Nc1nccs1)c1ccc(Cl)c([N+](=O)[O-])c1,3%,5%,156%,4.5µM*,0%,6.3µM*
COCCCNC(=O)C(=O)Nc1ccc2c(c1)N(S(=O)(=O)c1cccs1)CCC2,0.58µM*,0.65µM*,2%,.,20%,.
OCc1cccc(Nc2nc(-c3ccncc3)nc3ccccc23)c1,.,.,-12%,.,.,.
CCCNC(=O)Nc1cccc(C(=O)NC)c1C,.,.,0%,.,.,.
CCCCNC(=O)CCCn1c(=O)c2ccccc2n(Cc2c(C)cc(C)cc2C)c1=O,-4%,1%,-9%,.,.,.
COc1ccc(S(=O)(=O)N2CCCC2CNC(=O)C(=O)NCc2ccc(C)cc2)cc1 (centres undefined),16µM*,?,-29%,.,-17%,.
COc1ccc(S(=O)(=O)N(C)c2ccc(C(=O)N3CCCCC3)cc2)cc1OC,21µM*,7.3µM*,9%,?,?,?
Cc1ccc(CNC(=O)CSc2c3c(nc4ccc(Cl)cc24)CCCC3)o1,?,?,43%,-2%,?,?
Oc1c(Cl)cccc1C=Nc1cc(C(F)(F)F)ccc1Oc1ccccc1,.,.,-26%,.,.,.
COc1ccc(CN2Cc3[nH]cnc3C[C@H]2c2nc(Cc3ccccc3)no2)cc1,.,.,118%[176 µM],.,.,.
Nc1ccc(C=Cc2ccc(N)cc2)cc1,18µM*,21µM*,3%,.,.,.
CCOC(=O)c1[nH]c2ccc(OC)cc2c1NC(=S)N1CCN(c2cccc(C)c2C)CC1,?,?,?,?,13µM*,4.5µM*
CCOC(=O)c1sc(Nc2nc(C)cc(C)n2)nc1C,6.5µM*,7.3µM*,-54%,9%,?,5%
CC(C)N1CCN(Cc2ccccc2C#Cc2ccccc2)CC1CCO (centres undefined),.,.,32%,.,.,.
COc1ccccc1CNc1oc(-c2ccc(C)cc2)nc1C#N,.,.,-9%,.,.,.
CCOc1ccccc1N1CN(CC)CNC1=S,-2%,3%,0%,-2%,20%,?
CC(C)(C)N(NC(=O)Nc1ccc(Cl)c(Cl)c1)C(=O)c1ccccc1,18µM*,18µM*,-34%,-17%,-20%,?
CC(C)NC(=O)Nc1cccc2c1O[C@H](CN(C)S(=O)(=O)c1ccccc1)[C@@H](C)CN([C@H](C)CO)C2=O,-10%,-11%,-2%,.,9%,.
CCN(CC)c1ccc(-c2nn3c(-c4ccccc4OC)nnc3s2)cc1,1.2µM*,1.3µM*,.,14µM*,?,?
